Compound activity (PubChem BioAssay)
Compounds with a hit are over-represented: about 2.2% of the library has one in this group of screens.
ZTA DNA inh: counter-screen for EBNA-1 inhibitors: inhibitors of Epstein-Barr virus ZTA; inhibition, % at 11 µM; ZTA-DNA binding, fluorescence polarization; actives 0.15% (n = 320,000); P03206; in the data active means inhibition above about 33%
NALP1 inh: inhibitors of NALP1 inflammasome in yeast; inhibition, % at 10 µM; actives 0.61% (n = 280,000); AID 2071; S. cerevisiae NALP1/ASC/caspase-1 growth, X-gal OD620, 72 h; in the data active means inhibition mostly above about 24%, no sharp cut-off; inactive means mostly below about 32%
dFosB act: activators of mouse delta FosB homodimer; purified delta FosB, TAMRA-CDK5 oligo fluorescence polarization; percent of positive-control signal above neutral wells; actives 0.99% (n = 340,000); activation, % at 25 µM; AID 493131; P13346;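 active means mean activation above about 17%, with every replicate also reaching it, limit read from the data, passing the limit was not always enough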
Target sequence (P13346 whole entry, looked up): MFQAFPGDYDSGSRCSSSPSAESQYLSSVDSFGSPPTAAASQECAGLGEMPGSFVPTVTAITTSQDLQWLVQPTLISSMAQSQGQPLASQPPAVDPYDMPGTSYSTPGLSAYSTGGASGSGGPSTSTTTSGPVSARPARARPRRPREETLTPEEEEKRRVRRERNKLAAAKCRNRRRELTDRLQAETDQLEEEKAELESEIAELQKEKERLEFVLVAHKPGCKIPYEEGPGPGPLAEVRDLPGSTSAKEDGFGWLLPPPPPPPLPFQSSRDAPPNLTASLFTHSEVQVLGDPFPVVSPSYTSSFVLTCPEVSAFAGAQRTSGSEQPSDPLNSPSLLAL
EBNA-1 inh: blocks EBNA-1 binding to DNA. EBNA-1 DNA binding, fluorescence polarization. inhibition, % at 14.8 µM. actives 0.34% (n = 300,000); in the data active means inhibition above about 28%
NALP3 yeast inh: inhibitors of NALP3 inflammasome in yeast; Yeast reconstituted NLRP3/ASC/caspase-1, beta-gal luminescence, 24 h; inhibition, % at 10 µM; actives 0.39% (n = 330,000); AID 2825;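 active means inhibition of 50% or more; inactive means inhibition below 50%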;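 further: plate controls were induced DMSO wells for no effect and uninduced yeast grown without galactose for full effect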
PolyA inh: yeast polyadenylation inhibition; S. cerevisiae SKY197-pL101 polyadenylation reporter, beta-gal luminescence; efflux-impaired pdr1/pdr3 knockout yeast; score 100 = 6 SD above DMSO; activity score, % at 12 µM; actives 0.02% (n = 300,000);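 active means lowest replicate activity score at least 50, where 100 means six control SD above control mean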;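 further: yeast exposed to compound for 9 h at 30 °C; higher score means more reporter readthrough which indicates perturbed polyadenylation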
Starred values were filed as active, the others as inactive; ? = inconclusive; . = not tested or not shown.

SMILES	ZTA DNA inh	NALP1 inh	dFosB act	EBNA-1 inh	NALP3 yeast inh	PolyA inh
CCOc1ccc(NC(=O)CC2C(=O)N(c3ccc(OC)cc3)C(=S)N2Cc2ccccn2)cc1 (centres undefined)	-1.7	7.1	-3.6	-11.5	-1.9	-5.6
Cc1nc2cc(NC(=O)NCCCO)ccc2o1	-19.9	29.1*	-6.5	1.9	3.6	9.9
CCCOC1CCCN(C(=O)c2ccc3oc(C(C)C)nc3c2)C1 (centres undefined)	-2.9	2.5	-11.4	0.8	6.6	1.7
COc1ccc(-n2c(SCC(N)=O)nnc2-c2ccc(NS(=O)(=O)c3ccc(C)cc3)cc2)cc1	-2.9	-5.5	-19.0	7.4	19.7	?
CCCN1CCCc2cc(CN(CCCN3CCOCC3)C(=O)Nc3ccc(OCC)cc3)ccc21	1.4	44.6*	-21.1	6.6	19.8	-9.6
Cc1ccc(S(=O)(=O)Cc2cc(F)c([N+](=O)[O-])cc2[N+](=O)[O-])cc1	4.0	47.3*	-7.1	-7.5	14.6	-7.0
Cc1cc2c(=Cc3ccc(N(C)C)cc3)c3ccccc3n2[n+]1C	.	.	99.9*	.	.	.
O=C1C(Nc2ccccc2)=C(N2CCCCC2)C(=O)c2ccccc21	-5.2	4.3	-5.8	0.2	25.8	2.0
CCn1cc(CN2CCC(C(=O)Nc3ccc(Oc4ccccc4)nc3)CC2)cn1	19.8	34.2*	-1.1	4.3	5.0	0.8
CCN(CC(=O)NCc1cccs1)c1ccc(S(=O)(=O)N2CCN(C)CC2)cn1	-0.1	39.2*	-1.0	7.7	17.1	5.0
COc1ccccc1Nc1c2ccccc2nc2ccccc12	-12.2	32.2	37.3*	-21.0	16.1	8.4
CC(=O)Nc1ccc2c(c1)C(C)(C)C(C)N2C (centres undefined)	60.4*	2.1	.	45.5*	22.4	-8.0
O=C(O)c1ccc(CN2C(=O)c3cccc4c([N+](=O)[O-])ccc(c34)C2=O)cc1	.	4.8	-5.4	.	.	-51.6
c1ccc2c(NCCc3c[nH]c4ccccc34)c3ccccc3nc2c1	9.5	16.7	123.2*	-6.7	8.5	15.4
N#Cc1ccccc1NC(=O)COC(=O)/C=C/c1ccc(S(=O)(=O)N2CCOCC2)cc1	.	.	-8.7	.	17.2	.
CCOc1ccc(NC(=O)N(CCN2CCOCC2)Cc2ccc3c(c2)CCCN3CC)cc1	-13.2	1.3	0.9	-4.7	17.5	3.0
Cc1ccc(C)c(Cn2c(=O)n(CCC(=O)NCc3ccco3)c(=O)c3sccc32)c1	-8.6	.	15.0	-11.9	4.3	8.7
COc1cc(CC(=O)OCC(=O)N(C)C2CCCCC2)cc(OC)c1OC	.	.	3.0	.	-18.3	.
Cc1ccc(C(=O)NCC(=O)OCN2C(=O)c3ccccc3C2=O)cc1C	5.2	.	-6.8	.	23.3	.
COc1cc(OC)cc(-c2c(C#Cc3ccsc3)c3cc(-c4ccc5[nH]ccc5c4)ccc3n2C)c1	3.6	.	22.9*	.	0.4	.
Oc1cccc(Nc2c3ccccc3nc3ccccc23)c1	-6.4	-9.3	64.9*	6.7	25.8	15.2
COC(=O)c1ccccc1NC(=O)C/C(C)=N/NC(=O)CC#N	-15.0	33.6*	-1.7	-2.4	26.0	0.2
Cc1cccc2sc(N(CCCN(C)C)C(=O)c3ccc(S(=O)(=O)N4CCc5ccccc5C4)cc3)nc12	-5.7	27.5	62.2*	2.8	11.3	26.3
COCCCN(CCCN)Cc1ccco1	-2.2	70.6*	-1.7	-7.3	45.0	-7.6
COc1ccc(CNC(=O)COC(=O)[C@@H]2CCCN2C(=O)c2cccs2)cc1	.	.	2.8	.	9.2	.
SMILES	ZTA DNA inh	NALP1 inh	dFosB act	EBNA-1 inh	NALP3 yeast inh	PolyA inh
COc1ccc(OCC(=O)NCCC2=CCCCC2)c([N+](=O)[O-])c1	14.2	-5.3	-4.6	5.0	37.0	3.5
Oc1c(CN2CCN(c3ccccn3)CC2)cc(Cl)c2cccnc12	12.0	79.2*	9.3	-5.0	37.1	-51.4
CC(C)C(=O)NNC(=O)c1csc(CS(=O)(=O)c2ccc(Cl)cc2)n1	-6.2	.	-0.3	-7.1	3.3	9.0
O=C(Nc1c2c(nn1-c1cccc(Cl)c1)CS(=O)(=O)C2)c1ccco1	0.4	31.9	-10.5	-7.7	7.4	-1.4
Oc1ccc(CN2CCC(Cc3ccccc3)CC2)c2cccnc12	.	31.0*	.	.	11.9	-29.5
O=S(=O)(c1cccs1)N1CCN(c2ccc(O)cc2)CC1	6.2	34.9*	6.2	11.4	23.6	-7.3
